From ChEMBL document CHEMBL4513216, “Probing the Open Global Health Chemical Diversity Library for Multistage-Active Starting Points for Next-Generation Antimalarials” (ACS Infect Dis, 2020)
In all, about 69,000 compounds went through this assay and about 8,600 (12%) showed an effect of 50% or more. This is one part of a sample in which strong results are shown more often than they occur.

tested on: Plasmodium berghei; test: Screen against P. berghei liver stage (PbLuc), transformed with Luciferase, at 10uM; type: functional, HepG2; conditions: tested at 10 uM

Compound | INHIBITION [%]
Cc1cscc1C(=O)N1CCCC1CC(=O)c1cnn(C)c1 (configuration not stated) | 12.7
CCc1nn(C)c(Cl)c1CN1CCCC2(CC1)CN(C)C(=O)O2 (configuration not stated) | 53.4
CN(C)C(=O)N1CCN(c2cc(N3CCCC3CO)ncn2)CC1 (configuration not stated) | -3.68
CCc1cnc(CCNC(=O)N2CCCC(c3ncc[nH]3)C2)s1 (configuration not stated) | 52.6
CO[C@@H]1CC[C@H]2[C@H]1OCCN2C(=O)C1CCOCC1 | 33
CC1CCN(S(=O)(=O)c2ccc(C(=O)N3CCSCC3)cc2)CC1 | -2.39
COC(=O)CCC(=O)N1CCC2(CN(Cc3ccccc3)C2)C1 | 5.56
Cc1cccc(C(=O)N2C[C@@H]3OCCN(c4ncccn4)[C@@H]3C2)n1 | 16.6
CN(Cc1ccccc1F)C(=O)c1cc(Cl)c[nH]1 | 15.4
Cc1ccc(C(=O)N2CCc3ncc(Cn4cccn4)n3CC2)cn1 | 30.3
Cc1cc(C(=O)NCC2CCC3(CC2)OCCO3)[nH]n1 | 41.4
Cc1nc(NS(=O)(=O)c2ccc(C)c(Br)c2)no1 | 68.3
Cc1ccc(NC(=O)N2CCCC2)c(OCC2CCCO2)c1 (configuration not stated) | -8.11
Cc1ccc(CN(C)C(=O)CN2CCCC2Cn2cncn2)cc1 (configuration not stated) | 42.4
CC(C)[C@H](NS(C)(=O)=O)C(=O)NCc1cc(-c2cccc(Cl)c2)nn1C | 45.6
Cn1nccc1CNC(=O)CCn1nc(C(F)(F)F)cc1C1CC1 | -49.3
CC(=O)Nc1ncc(S(=O)(=O)Nc2cccc(C)c2)s1 | 27.5
Cc1ccc2nc(C3CCCN(Cc4ccccc4)C3)nc(O)c2c1 (configuration not stated) | 30.8
CCCc1cc(CN(C)C2CC(C)(C)NC(C)(C)C2)n[nH]1 | 11.6
COc1cc(CN2CC[C@@]3(CCCO3)[C@@H](O)C2)ccc1F | 44.9
Cc1cc(C)c(CNC(=O)NCc2ccc(F)cc2)c(=O)[nH]1 | 27.6
CCN(CCNC(=O)c1ccccc1Br)C1CC1 | -2.42

Compound | INHIBITION [%]
C[C@@H](NCc1cccc(Cl)c1)c1onc(-c2ccc(F)cc2)c1C(=O)O | -3.58
CC(C)NC(=O)N1CCC(c2nnc3n2CCNC3)CC1 | 59.8
O=C(COCC(F)(F)C(F)F)N1CCC(c2ncc[nH]2)CC1 | 40.6
CS(=O)(=O)Nc1cnn(Cc2cccc(Cl)c2)c1 | 29.1
Cc1nc(Nc2cnccn2)cc(C2CCCN2)n1 (configuration not stated) | 34.9
CCn1cc(-c2cc(C(F)F)nc3sc(C(N)=O)c(N)c23)c(C)n1 | -35.4
CC(C)CCNC(=O)c1ccc2c(=O)n(-c3ccccc3)cnc2c1 | 1.8
CC(C)(C)c1cnc(CN2CCCS(=O)(=O)CC2)o1 | -7.94
CN1CCC(CNC(=O)CCSc2ccc3c(c2)OCCO3)C1 (configuration not stated) | 28.5
Cc1c(CC(C#N)C(=O)Nc2cccc(O)c2)cnn1C (configuration not stated) | 20.4
Cc1ccsc1CN(Cc1ccccn1)CC(C)C | -21.5
CC(=O)Nc1ncc(S(=O)(=O)Nc2ccc(F)cc2)s1 | -6.32
CCN1CCC2(COCc3cnc(-c4cccnc4)nc32)C1 (configuration not stated) | 28.4
Cn1cnc(S(=O)(=O)N2C[C@H]3CN(Cc4cccnc4)C[C@H]3C2)c1 | 49.1
CC1CN(C)c2ccccc2CN1C(=O)c1cc[nH]c(=O)c1 (configuration not stated) | -18.3
CCN1CCCC(CN(C)c2nccc(-c3ccc(C)nc3C)n2)C1 (configuration not stated) | 76.7
CC(C)CN1CCc2[nH]nc(C(=O)N3CCCC3)c2C1 | 45.7
Cc1cc(C(=O)N2CCN(C)CC2)nn1CC(=O)NCc1ccccn1 | 1.95
Cc1n[nH]c(C)c1CCc1nc(C2CC2)n[nH]1 | 50.7
O=C1CCSCC(C(=O)N2CCCC2)N1 (configuration not stated) | 38.5
Cc1nccn1-c1cccc(C2CCCN(C3CCCCC3)C2)n1 (configuration not stated) | 11.4
CCOc1ccc(CNCC(O)c2ccccc2)cc1Cl (configuration not stated) | 59.5

Compound | INHIBITION [%]
Cc1cccc(CN2C(=O)CC[C@@H]3[C@H]2CCN3Cc2cccnc2)n1 | 31.1
CN(CC1(CO)CCOCC1)[C@@H]1c2ccccc2C2(CCNCC2)[C@H]1O | 21.55
O=C(COc1ccc(F)cc1)N1CCO[C@H]2[C@@H](OCC3CC3)CC[C@@H]21 | 59.3
Cc1ccccc1NS(=O)(=O)c1cc2c(c(C(=O)O)c1)OCCO2 | 35.3
CN(Cc1ccccc1)c1ncccc1CNC1CN2CCC1CC2 (configuration not stated) | 62.6
O=C(CCN1CCCCC1)Nc1c2c(cc3c1CCC3)CCC2 | 18.8
CCc1c(C)nc(N)nc1NCCSCc1[nH]cnc1C | 69.4
Cc1nc(CN2CCO[C@H]3[C@@H](OCc4ccccn4)CC[C@@H]32)cs1 | 40.4
COCCO[C@H]1CCN(c2ccc(C)nn2)[C@H]1Cc1cccnc1 | 5.68
Cc1ccc(CNC(=O)NCCCO)cc1 | 0.914
CCn1c(=O)c2cc(S(N)(=O)=O)ccc2n(CC)c1=O | 2.84
Cc1cc(NC(=O)CN2CCCC2c2c(C)nn(C)c2C)on1 (configuration not stated) | 5.03
Cn1ccc(C(=O)N2CCN(c3ccccn3)CC2)cc1=O | 36.1
CSc1ccc(-c2nc(CN3CCC(NC(C)=O)CC3)c(C)o2)cc1 | 5.51
CC1CCN(Cn2nc(-c3ccc(F)cc3)oc2=O)CC1 | 9.25
CC1CCN(C(=O)c2cnc(CC3CCCN(C)C3)cn2)CC1 (configuration not stated) | 24.4
CCOCC1CN(C)Cc2cnn(CC3CCCC3)c21 (configuration not stated) | 36.8
Cc1noc(C)c1CN(C)C(=O)c1nc(N2CCCC2)ncc1Cl | 61.9
COc1ccc(CN2CCC3(CC2)CCN(CC(C)C)C3=O)cc1 | 13.2
Cc1nccn1-c1ccc(C(C)NCc2cc[nH]n2)cc1 (configuration not stated) | 50.8
CN(C)CC1(O)CCN(C(=O)Cc2ccc3ccccc3c2)C1 (configuration not stated) | -37.7
CSCC(=O)N1C[C@H](c2ccc(C)o2)[C@@H](N)C1 | -1.45

Compound | INHIBITION [%]
c1ccc(CCCN2CC(n3cccn3)C2)cc1 | -5.81
CN(C(=O)Cc1ccccc1F)C1CCN(c2ccccn2)CC1 | 52.3
CC(NC(=O)CCCN(C)C)c1cn(-c2ccccc2)nn1 (configuration not stated) | 21.8
O=C(O)CCCC(=O)Nc1cnn(COc2ccc(F)cc2Cl)c1 | 4.52
CCc1ccc(S(=O)(=O)Nc2cnccc2C)s1 | 29.85
CCc1ccsc1C(=O)N1CCN(CC(N)=O)CC1 | -53.5
CCn1ccnc1CN(C)C(=O)Cn1ccc2ccccc2c1=O | 3.04
CN(Cc1noc(C2CC2)n1)C1CCN(CCn2cc(C#N)cn2)C1 (configuration not stated) | 37.4
CC(C)c1noc(C(C)N2CCN(Cc3noc(C(C)(C)C)n3)CC2)n1 (configuration not stated) | -35.7
COCCN(C)CC(=O)N1C[C@@H]2CC[C@H]1CN(C(=O)c1ccncc1)C2 | 8.57
c1ccc(CCCN2CCCC2Cn2cncn2)cc1 (configuration not stated) | -25.9
Cc1ccc(-c2nc(C(=O)N(C)C3CCN(C)CC3)cs2)c(C)c1 | 27.7
Cc1nnc(CN(C)C2CCN(CCc3ccccn3)CC2)o1 | 21.5
CC(C)NC(=O)CCCn1cnc2ccccc2c1=O | 10.5
CC(c1ccc2c(c1)OCCO2)N(C)C(=O)c1ccnnc1 (configuration not stated) | -4.21
CS(=O)(=O)Cc1nc(CN2CCc3ccccc3CC2)cs1 | 56.5
CCOC(=O)c1sc(NC(=O)c2cc(=O)c(OC)c[nH]2)nc1C | 8.12
COCCNC(=O)[C@H]1CN(Cc2scnc2C)C[C@H]2OCC[C@@H]12 | -44.8
CN(Cc1nnc2n1CCC2)S(=O)(=O)c1cc(Br)ccc1Br | 30.9
c1cc(-c2noc(CN3CCc4c(ncn4C4CC4)C3)n2)cs1 | 31.1
O=C1NCCN1C1CCCN(Cc2coc(-c3ccc(F)cc3)n2)C1 (configuration not stated) | 75.2
CCc1nc(C(=O)N2CCCC2)nn1-c1ccccc1Cl | 67.3

Compound | INHIBITION [%]
COCCN1C[C@H]2[C@@H](C1)N(Cc1cnn(C)c1)CC[C@H]2OC | -4.88
CN(C)C(=O)[C@@H]1C[C@H]2OCC[C@H]2N(CCOc2ccc(Cl)cc2)C1 | -23.4
O=C1CCN(C(=O)NCc2cccc(Oc3ccccc3)c2)CCN1 | 3.63
COc1ccc(CC(=O)NC(CC(=O)O)c2ccc(F)cc2)cc1OC (configuration not stated) | 29
CCCn1nnnc1COc1cc(OC)ccc1C(=O)OC | 18.4
Fc1ccccc1OCCc1cc(C2CNCCO2)n[nH]1 (configuration not stated) | 32.8
CCn1ccnc1CN(C)C1CCCN(Cc2ccccc2F)C1 (configuration not stated) | -11.3
Cc1nn(C)c2ncnc(N(C)CC3CCN(CC(C)C)C3)c12 (configuration not stated) | 36.3
Cc1cnc(CN2CCCC2c2noc(C3CC3)n2)cn1 (configuration not stated) | -4.94
Cc1ccsc1-c1nccn1C1CC(=O)N(C(C)C)C1 (configuration not stated) | 35.8
CC(O)CNCc1c(C(C)C)nn(C)c1N1CCOCC1 (configuration not stated) | 3.8
CO[C@H]1CCN(S(=O)(=O)c2cccnc2)[C@@H]2CN(CC3CC3)C[C@H]12 | 52
CC(C)c1nsc(N2CCSCC2)n1 | -8
Cc1nc(C2CCCN2CCCS(N)(=O)=O)no1 (configuration not stated) | 22.5
CSCC(CCO)NC(=O)Nc1cccc(Br)c1 (configuration not stated) | -4.94
c1cc(C2CN(C3CCCC3)C2)n[nH]1 | 7.4
c1ccc(OCc2nnn3c2CN(c2ncccn2)CCC3)nc1 | 57.1
CC(C)C(=O)N1CCC(c2nc3c([nH]2)CCCNC3=O)CC1 | 25.9
O=C(COc1cccc(F)c1)N1CCCCC1c1ccn2ccnc2n1 (configuration not stated) | 1.11
